Measured values from PubChem BioAssay AID1508633 (National Center for Advancing Translational Sciences (NCATS), 2021).
Records with an inconclusive call do not appear. The source made the active and inactive calls. The call rests on the fitted dose curve; in most records, active means well fitted inhibition curve with a large enough effect; inconclusive means small, poorly fitted or top-dose-only effect; inactive means no such curve, though single readings can be large or run the other way.

These molecules were tested on zebrafish ABCB5 (Abcb5) multidrug transporter (assay: qHTS for characterization and localization of zebrafish homologs of the human ABCB1 multidrug transporter: ABCB5 transfected cells). Details: CellTiter-Glo luminescence viability, 72 h; series mostly up to 46.1 µM.
From the text: The zebrafish has emerged as a potential model to study the blood-brain barrier (BBB) given its similarities with mammalian systems. However, little information has been available with regard to homologous ATP-binding cassette transporters expressed at the zebrafish BBB. Two transporters that are highly expressed at the human BBB are P-glycoprotein (P-gp, encoded by the ABCB1 gene) and ABCG2 (encoded by the ABCG2 gene). In this study, we focus on characterization of P-gp homologs in the zebrafish, which has two genes that are homologous to human ABCB1 - abcb4 and abcb5. We generated stably-transfected cell lines to determine their substrate specificities. […] Zebrafish abcb4 also colocalized with claudin 5 expression in brain endothelial cells.
A high-throughput screen was performed as previously described on empty vector transfected cells, P-gp-overexpressing MDR-19 cells and cells transfected with full-length zebrafish abcb4 (ZF Abcb4) or abcb5 (ZF Abcb5). Briefly, cells were plated into 1536-well plates at a density of 500 cells/well in 5 uL media. P-gp substrate compounds (approximately 90) selected from our previous study were then added at varying concentrations using a 1536-head pin tool (Kalypsis, San Diego, CA) and plates were incubated at 37C in 5% CO2 for 72 h. CellTiter-Glo reagent (Promega) was dispensed into the wells, incubated for 5 min and luminescence was read on a ViewLux instrument (Perkin-Elmer).
Cytotoxic compounds were defined as those that yielded a curve class of -1.1, -1.2, -2.1, -2.2, -2.3, or -2.4, a maximum response of >50% and an AC50 of < 10 uM. All compounds from screening analysis were tested in Vector (empty vector control), MDR-19 (P-gp overexpressing), zebrafish abcb4 (ZF Abcb4) and abcb5 (ZF Abcb5) expression cell lines.
1. Tobie D Lee, Olivia W Lee, Kyle R Brimacombe, Lu Chen, Rajarshi Guha, Sabrina Lusvarghi, Bethilehem G Tebase, Carleen Klumpp-Thomas, Robert W Robey, Suresh V Ambudkar, Min Shen, Michael M Gottesman, Matthew D Hall. A High-Throughput Screen of a Library of Therapeutics Identifies Cytotoxic Substrates of P-glycoprotein. Mol Pharmacol. 2019, Nov;96(5):629-640.
With `CN(C)C/C=C/C(=O)Nc1cccc(C(=O)Nc2ccc(Nc3nccc(-c4cccnc4)n3)cc2)c1` the Potency was 14.8 µM (active).
For `CCCCc1nc2cc(C=CC(=O)NO)ccc2n1CCN(CC)CC`, the Potency was 7.43 µM (active).
`C=CCn1c(=O)c2cnc(Nc3ccc(N4CCN(C)CC4)cc3)nc2n1-c1cccc(C(C)(C)O)n1` was tested, and the Potency was 2.35 µM (active).
`CC(=O)OC1C(=O)C2(C)C(O)CC3OCC3(OC(C)=O)C2C(OC(=O)c2ccccc2)C2(O)CC(OC(=O)C(O)C(NC(=O)c3ccccc3)c3ccccc3)C(C)=C1C2(C)C` (stereo unspecified) was tested, and the Potency was “inactive”.
With `CC(=O)C1(O)Cc2c(O)c3c(c(O)c2C(OC2CC(N)C(O)C(C)O2)C1)C(=O)c1c(O)cccc1C3=O` (stereo unspecified) the Potency was 0.059 µM (active).
`C/C=C1/NC(=O)C2CSSCCC=CC(CC(=O)NC(C(C)C)C(=O)N2)OC(=O)C(C(C)C)NC1=O` (stereo unspecified) was tested, and the Potency was 2.09 µM (active).
`CC(NCc1ccc2c(c1)nc(NC(=O)c1ccc(-c3cn[nH]c3)s1)n2CC(C)(C)O)C(C)(C)C` (stereo unspecified) was tested, and the Potency was 3.72 µM (active).
With `CC[C@@H]1C(=O)N(C)c2cnc(Nc3ccc(C(=O)NC4CCN(C)CC4)cc3OC)nc2N1C1CCCC1` the Potency was 1.32 µM (active).
For `C=CCNC1=C2CC(C)CC(OC)C(O)C(C)/C=C(\C)C(OC(N)=O)C(OC)/C=C/C=C(\C)C(=O)NC(=CC1=O)C2=O` (stereo unspecified), the Potency was 11.8 µM (active).
For `CC[C@@H]1C(=O)N(C)c2cnc(Nc3ccc(C(=O)NC4CCC(N5CCN(CC6CC6)CC5)CC4)cc3OC)nc2N1C(C)C` (stereo partly specified), the Potency was 1.32 µM (active).
With `CC1(C)CC(NC(=O)C(=O)Nc2ccc(Br)cc2)CC(C)(C)N1` the Potency was “inactive”.
